Results reported in PubChem BioAssay AID1845 (The Scripps Research Institute Molecular Screening Center, 2009).
The campaign covered roughly 290,000 compounds. About 490 (0.17%) were called active. For the sample, actives were picked, then their nearest neighbours and some compounds at random. Unmarked numbers belong to inactive results. Rule as the data show it: active = inhibition above about 37%; inactive = the rest.

Assay: compounds displacing fluorescent DNA intercalator, primary screen, artefact control for HCV NS3 helicase inhibitor project, biochemical, FID fluorescence (AID 1845);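 also: 0% = vehicle and 100% = reference compound; higher means more ethidium bromide displaced from hairpin DNA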
Details: DNA fluorescent intercalator displacement, at 7.9 µM, active compounds read high

Compound | inhibition
Cc1ccccc1C(=O)N1CCN(c2ccc(NC(=O)c3cccs3)cc2)CC1 | -49.5%
CC(C)c1cc(C(=O)N/N=C/C(Br)=C/c2ccccc2)n[nH]1 | -26.4%
CN(C)C(=O)c1ccc(NC(=O)c2ccccc2-c2ccccc2)cc1 | -15.1%
OCCN1CCN(c2nnc(-c3ccccc3)c3ccccc23)CC1 | -5.67%
CC(=O)Nc1ccc(Nc2c3ccccc3nc3ccccc23)cc1 | 70.8% (active)
S=C(Nc1ccc(Cl)cc1Cl)N1CCCC1 | 0.9%
COc1cccc(N(CC(=O)NC2CCCC2)C(=O)CCCC(=O)Nc2ccccn2)c1 | -30.3%
O=C(CCN1C(=O)[C@H]2CC=CC[C@H]2C1=O)NCc1nc(-c2ccccc2)no1 | -33.7%
COc1ccc(NC(=O)NNC(=O)COc2cc(C)c(Cl)c(C)c2)c(OC)c1 | -28%
Cc1cc(=O)oc2c3c(cc(OCC(=O)NCCC(=O)N[C@@H](C)C(=O)O)c12)OC(C)(C)CC3 | -35.5%
NC(=O)C1CCN(Cc2nc3c(Br)cc(Br)cc3c(=O)[nH]2)CC1 | -3.04%
Cc1cc([N+](=O)[O-])ccc1NC(=O)c1ccc(NC(=O)C(C)C)cc1 | -1.34%
CCCc1cc(=O)oc2c(C)c(OCC(=O)Nc3ccccn3)ccc12 | -23.4%
COc1ccccc1N1CCN(c2ncnc3sc(C)c(-c4ccccc4)c23)CC1 | -38.6%
CCN(CC)CCNC(=O)Cn1cnc2sc(C)c(S(=O)(=O)N3CCOCC3)c2c1=O | 11.1%
COC(=O)C1(C)NC(c2ccc(F)cc2)C2C(=O)N(c3ccccc3)C(=O)C21 (centres undefined) | 0.11%
CSc1ncc(C(=O)Nc2ccc(C)cc2C)c(C)n1 | -12.3%
CC(C)C[C@H](NC(=O)C1CCC(CNC(=O)[C@@H]2CCCN2C(=O)OC(C)(C)C)CC1)C(=O)O (some centres undefined) | -30.2%
O=C(CCN1CCCO1)N1CCCC(N2CCN(c3cccc(C(F)(F)F)c3)CC2)C1 (centres undefined) | -34.6%
O=C(NCCN1CCOCC1)c1cc(-c2cccs2)nc2ccccc12 | 3.9%

Compound | inhibition
C#CCOCCOCCOCCNc1nc(N2CCN(C(=O)[C@H](Cc3ccc(O)cc3)n3cc(C(N)CC(C)C)nn3)CC2)nc(N2CCN(C(=O)[C@H](CCC(=O)O)n3cc(C(N)[C@H](C)CC)nn3)CC2)n1 (some centres undefined) | 17.7%
CC(C)C[C@@H](COc1ccccc1)N1CCN(CC(C)C)CCC1=O | -13.2%
O=C1c2ccccc2C(=O)c2c1cccc2N1CCN(Cc2ccccc2)CC1 | 8.12%
C=CCN(Cc1nc(-c2cc(OC)c3c(c2)OCO3)oc1C)C1CCS(=O)(=O)C1 (centres undefined) | -27.8%
O=C(NCCN1CCOCC1)c1ccc2c(c1)ncn2C1CCCC1 | -5.28%
CC(CN1CCCCC1)c1ccccc1 (centres undefined) | 4.77%
CCC(C)(C)NC(=O)C(c1cccc(OC)c1OC)N(CC(C)C)C(=O)CCC(=O)Nc1cc(C)on1 (centres undefined) | -44.5%
OCCNc1nc(Nc2ccc(Cl)c(Cl)c2)nc2ccccc12 | 40.6% (active)
CC(NC(=O)CNC(=O)Cc1cccc2ccccc12)c1ccc(S(N)(=O)=O)cc1 (centres undefined) | -27.1%
Cc1cc(C)c2c(n1)nn1c(N3CCOCC3)cc(C)nc21 | -11.1%
COc1ccc(S(=O)(=O)NNC(=O)Nc2ccc(C)cc2)c(OC)c1 | -10.4%
Cc1cc(C)c2c(Cn3ccnc3)cc(=O)oc2c1 | -1.43%
CCC1OC(c2ccc([N+](=O)[O-])cc2)=Nc2ccccc21 (centres undefined) | 0.06%
COCCNC(=O)c1ccc(S(=O)(=O)c2ccc(Cl)cc2)c(NC(C)=O)c1 | 0.74%
COc1ccccc1NC(=O)C(C)OC(=O)CC1CCCC1 (centres undefined) | -26.3%
O=C(NCCN1CCOCC1)c1ccc(/C=C2\Sc3ccccc3N(Cc3ccc(F)cc3)C2=O)cc1 | 0.94%
O=C(C1CC(=O)N(c2ccc(F)cc2)C1)N1CCN(c2ccccc2)CC1 (centres undefined) | -24.8%
CN1CCN(NC(=O)Nc2ccc(Br)cc2)CC1 | -5.13%
O=C1NC(c2ccc(-c3ccccc3[N+](=O)[O-])o2)C(C(=O)c2ccc(Cl)cc2)C(O)(C(F)(F)F)N1 (centres undefined) | -16.8%
CC(=O)c1sc(N/N=C/c2ccc(C(C)C)cc2)nc1C | 4.61%

Compound | inhibition
Nc1nc(Nc2ccccc2)nc(NCCO)c1[N+](=O)[O-] | -6.38%
Cc1ccc(C(=O)N/C(=C/c2ccc(-c3cccc([N+](=O)[O-])c3)o2)C(=O)NCCCN(C)C)cc1 | 41.5% (active)
CCCCCCc1cc2cc(-c3nnc(-c4cccc(OC)c4)o3)c(=O)oc2cc1O | 0.28%
CC(C)c1nc2cc(C(=O)NC(C)c3cnn(C)c3)ccc2o1 (centres undefined) | -13.1%
Cc1cc(=O)[nH]c(Nc2cccc(Br)c2)n1 | -6.32%
C#CCOCCOCCOCCNc1nc(N2CCN(C(=O)[C@H](CCC(=O)O)n3cc(C(N)CO)nn3)CC2)nc(N2CCN(C(=O)[C@H](Cc3ccc(O)cc3)n3cc(C(N)[C@H](C)CC)nn3)CC2)n1 (some centres undefined) | 6.75%
Cc1cc(C)c2nc(SCCC#N)nc(C)c2c1 | -17%
CN1CCN(S(=O)(=O)c2cccc(C(=O)Nc3cccc(S(N)(=O)=O)c3)c2)CC1 | 12.4%
CC(=O)Nc1ccc(NC(=O)COc2ncnc3ccccc23)cc1 | -0.17%
Cc1cc(C)c2nc3nc(C)cc(C)c3c(N)c2c1 | 62.7% (active)
O=C(Nc1ccc(C(=O)N2CCCCC2)cc1)c1cccc([N+](=O)[O-])c1 | -20.2%
CCC1CCCCN1CCCNC(=O)Cn1nc(-c2ccccc2)ccc1=O (centres undefined) | 0.11%
CCn1nnnc1SCC(=O)Nc1ccc(N(C)C)cc1 | -4.25%
O=C(CCN1CCc2ccccc2C(O)(c2ccccc2)C1)c1ccc2c(c1)OCCO2 (centres undefined) | 13.1%
O=C(Nc1ccccc1)c1ccc2c(c1)OCCCO2 | -4.42%
Cc1cc(OCC(=O)N2CCN(c3ncccn3)CC2)ccc1Cl | -46.1%
NC(=O)COC(=O)c1ccc2c(c1)C(=O)N(Cc1ccco1)C2=O | -2.94%
O=C1c2ccccc2C(=O)c2c1cccc2N1CCN(CCO)CC1 | 53.2% (active)
COc1ccc(NC(=O)CCS(=O)(=O)c2cc3c(cc2Cl)NC(=O)CO3)cc1OC | -5.06%
